Results: PubChem BioAssay AID1159580 (chemical genetic matrix, 2015)
About 2,000 (36%) of roughly 5,500 compounds were called active. Roughly 18% stayed inconclusive and do not appear here. Rule as the data show it: active = normalized growth mostly below about 0.91 (no sharp cut-off); inconclusive = no clear call, values can overlap the other calls; inactive = mostly above about 0.92. The list shows a part of the results.

Test: chemical genetic growth profiling, strain panel (AID 1159580);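 also: tested at 20 µM; growth read once vehicle control cultures reached saturation at 30 °C; 1 = growth at the plate median or of vehicle wells; lower values mean less growth of the strain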
Conditions: S. cerevisiae deletion strains, growth OD

Measured: normalized growth

CC(C)(CO)Cc1cc(C(C)(C)C)c(O)c(C(C)(C)C)c1
inactive: locus YAL013W, strain DEP1, active compounds read low 0.972 | locus YAL040C, strain CLN3, active compounds read low 0.927 | locus YCL061C, strain MRC1 (second series), active compounds read low 0.975 | locus YDR363W, strain ESC2, active compounds read low 1.02 | locus YER002W, strain NOP16, active compounds read low 0.968 | locus YGR078C, strain PAC10, active compounds read low 0.978 | locus YGR229C, strain SMI1, active compounds read low 0.898 | locus YNL175C, strain NOP13, active compounds read low 0.954 | locus YNL197C, strain WHI3, active compounds read low 0.959 | locus YNL224C, strain SQS1, active compounds read low 0.962 | locus YNL322C, strain KRE1, active compounds read low 0.975 | locus YOR083W, strain WHI5 (second series), active compounds read low 0.951
